Assay results: the supplement of paper PMC10849652
Targets with a hit are over-represented here; the source holds about 7,900 in all. About 0.6% of all pairs of compound and target were hits. Values without a mark were called inactive.

Key:
Assay in all cases: log2 fold change, soluble protein after heating vs DMSO (PISA); higher = thermal stabilisation; K562 cells, 10 uM, 30 min; active = over 0.2 and 3.5 SD of the protein, either way, in both replicates (recomputed)
erlotinib = compound: C#Cc1cccc(Nc2ncnc3cc(OCCOC)c(OCCOC)cc23)c1 [erlotinib]
Procedure, shortened: (§1)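 K562 cells (2×10^6 cells/mL) were treated with 10 μM compound for 30 min, and aliquots were heated for 3 min over 48°C-58°C. Pooled aliquots were extracted in PBS with 0.5% NP-40 at 4°C, and the supernatant after 21,000xg for 90 min was measured by TMTpro 16plex LC-MS/MS with channel sums equalised. Reported thermal stability, relative to control samples and from duplicates, is a log2 fold change.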

[1] = compound: C/C(=N\NC(=O)C1=CC(=CC=C1)S(=O)(=O)N2CCOCC2)/C3=C(C=CC(=C3)Cl)O
Procedure, shortened: as §1

[2] = compound: C1=CC(=C(C=C1Cl)C2=NC3=NC=CN=C3C(=N2)NC4=CC=NC=C4)F
Procedure, shortened: as §1

[3] = compound: C1=CC(=CC=C1C2=NC3=C(N2)C=C(C=C3)C(=O)N)OC4=CC=C(C=C4)Cl
Procedure, shortened: as §1

[4] = compound: C1=CC2=C(C=CC(=C2)/C=C\3/C(=O)NC(=NCC4=CC=CS4)S3)N=C1
Procedure, shortened: as §1

[5] = compound: C1=CC2=NC=CN=C2C=C1/C=C/3\C(=O)NC(=O)S3
Procedure, shortened: as §1

[6] = compound: C1=CC=C(C=C1)C2=NC(=C(N2)C3=CC=NC=C3)C4=CC(=C(C=C4)Cl)O
Procedure, shortened: as §1

[7] = compound: C1=CC=C2C(=C1)C3=NNC4=CC=CC(=C43)C2=O
Procedure, shortened: as §1

[8] = compound: C1CCN(C1)C(=O)NC2=CC=CC(=C2)NC3=NC=C(C(=N3)NCCC4=CN=CN4)Br
Procedure, shortened: as §1

[9] = compound: C1CN(CCC1(CC2=CC=C(C=C2)Cl)N)C3=NC=NC4=C3C=CN4
Procedure, shortened: as §1

IRAK-1-4 Inhibitor I = compound: C1COCCN1CCN2C3=CC=CC=C3N=C2NC(=O)C4=CC(=CC=C4)[N+](=O)[O-] [IRAK-1-4 Inhibitor I]
Procedure, shortened: as §1

ibrutinib = compound: C=CC(=O)N1CCC[C@@H](n2nc(-c3ccc(Oc4ccccc4)cc3)c3c(N)ncnc32)C1 [ibrutinib]
Procedure, shortened: as §1

[10] = compound: CC(=O)c1cnc2ccc(-c3cc(Cl)c(O)c(Cl)c3)nc2c1N[C@H]1CC[C@H](CN(C)C)CC1
Procedure, shortened: as §1

ralimetinib = compound: CC(C)(C)Cn1c(N)nc2ccc(-c3[nH]c(C(C)(C)C)nc3-c3ccc(F)cc3)nc21 [ralimetinib]
Procedure, shortened: as §1

[11] = compound: CC(C)(O)CC(=O)NCCn1ccc2ncnc(Nc3ccc(Oc4cccc(C(F)(F)F)c4)c(Cl)c3)c21
Procedure, shortened: as §1

[12] = compound: CC(C)C1=C2N=C(C=C(N2N=C1)NCC3=CC=CC=C3)NCCCCCCN
Procedure, shortened: as §1

[13] = compound: CC(C)C[C@@H](C=O)NC(=O)[C@H](CC(C)C)NC(=O)[C@H](CC(C)C)NC(=O)OCc1ccccc1
Procedure, shortened: as §1

pinometostat = compound: CC(C)N(C[C@H]1O[C@@H](n2cnc3c(N)ncnc32)[C@H](O)[C@@H]1O)[C@H]1C[C@@H](CCc2nc3cc(C(C)(C)C)ccc3[nH]2)C1 [pinometostat]
Procedure, shortened: as §1

[14] = compound: CC1=C(C(CC(=O)N1)C2=CC=C(C=C2)C(F)(F)F)C(=O)NC3=C(C=C4C(=C3)C=NN4)F
Procedure, shortened: as §1

[15] = compound: CC1=C(C2=C(C=C1)C(=O)C3=CC=CC=C3N2CCCN)C
Procedure, shortened: as §1

Chain of UniProt O95573 (O95573 whole entry, looked up): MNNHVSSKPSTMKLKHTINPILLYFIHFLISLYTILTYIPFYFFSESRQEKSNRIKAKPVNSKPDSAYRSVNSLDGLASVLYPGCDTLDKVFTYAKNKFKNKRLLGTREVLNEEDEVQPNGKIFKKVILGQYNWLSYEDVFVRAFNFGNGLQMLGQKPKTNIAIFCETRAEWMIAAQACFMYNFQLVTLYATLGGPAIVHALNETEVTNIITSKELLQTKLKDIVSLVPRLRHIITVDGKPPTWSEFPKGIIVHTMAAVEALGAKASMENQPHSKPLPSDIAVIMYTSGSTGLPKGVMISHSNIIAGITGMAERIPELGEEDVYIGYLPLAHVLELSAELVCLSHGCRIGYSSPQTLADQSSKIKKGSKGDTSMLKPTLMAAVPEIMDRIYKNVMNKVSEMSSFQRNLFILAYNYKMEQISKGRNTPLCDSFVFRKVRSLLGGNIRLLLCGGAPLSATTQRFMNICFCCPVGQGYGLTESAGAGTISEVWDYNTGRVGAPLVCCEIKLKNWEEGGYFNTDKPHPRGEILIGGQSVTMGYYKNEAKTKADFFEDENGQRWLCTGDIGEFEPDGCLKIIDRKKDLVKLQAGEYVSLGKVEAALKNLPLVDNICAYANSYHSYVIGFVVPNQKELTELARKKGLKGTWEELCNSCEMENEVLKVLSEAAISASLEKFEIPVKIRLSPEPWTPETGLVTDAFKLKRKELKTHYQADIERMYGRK
Chain of UniProt O00244 (O00244 whole entry, looked up): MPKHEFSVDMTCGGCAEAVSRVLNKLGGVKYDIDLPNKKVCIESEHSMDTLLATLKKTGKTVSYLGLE
Chain of UniProt Q8NHH9 (Q8NHH9 whole entry, looked up): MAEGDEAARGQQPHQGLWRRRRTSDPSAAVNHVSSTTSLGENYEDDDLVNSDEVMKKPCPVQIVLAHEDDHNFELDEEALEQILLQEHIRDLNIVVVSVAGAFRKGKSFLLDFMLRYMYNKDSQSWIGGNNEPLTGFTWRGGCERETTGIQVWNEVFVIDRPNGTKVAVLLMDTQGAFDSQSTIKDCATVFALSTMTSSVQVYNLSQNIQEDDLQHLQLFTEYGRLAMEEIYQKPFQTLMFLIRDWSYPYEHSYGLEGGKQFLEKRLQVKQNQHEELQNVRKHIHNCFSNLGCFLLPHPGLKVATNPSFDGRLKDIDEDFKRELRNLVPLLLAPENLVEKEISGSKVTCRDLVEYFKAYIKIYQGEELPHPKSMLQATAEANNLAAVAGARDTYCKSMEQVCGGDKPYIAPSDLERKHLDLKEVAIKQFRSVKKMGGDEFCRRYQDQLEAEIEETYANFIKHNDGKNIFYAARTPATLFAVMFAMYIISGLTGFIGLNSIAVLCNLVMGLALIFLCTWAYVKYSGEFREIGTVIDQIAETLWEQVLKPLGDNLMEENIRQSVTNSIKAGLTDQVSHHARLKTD
Chain of UniProt P11117 (P11117 whole entry, looked up): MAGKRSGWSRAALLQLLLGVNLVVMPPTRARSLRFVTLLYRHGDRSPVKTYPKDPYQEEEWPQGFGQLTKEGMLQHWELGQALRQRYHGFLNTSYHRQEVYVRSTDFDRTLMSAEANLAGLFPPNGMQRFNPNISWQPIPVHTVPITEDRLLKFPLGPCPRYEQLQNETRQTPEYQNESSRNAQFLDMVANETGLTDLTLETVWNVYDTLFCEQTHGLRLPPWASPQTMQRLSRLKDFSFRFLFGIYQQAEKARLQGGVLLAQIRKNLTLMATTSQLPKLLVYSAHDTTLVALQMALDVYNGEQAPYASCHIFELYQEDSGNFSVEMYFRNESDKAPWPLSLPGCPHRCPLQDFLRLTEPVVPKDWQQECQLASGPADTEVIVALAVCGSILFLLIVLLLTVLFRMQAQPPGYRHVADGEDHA
Chain of UniProt P36405 (P36405 whole entry, looked up): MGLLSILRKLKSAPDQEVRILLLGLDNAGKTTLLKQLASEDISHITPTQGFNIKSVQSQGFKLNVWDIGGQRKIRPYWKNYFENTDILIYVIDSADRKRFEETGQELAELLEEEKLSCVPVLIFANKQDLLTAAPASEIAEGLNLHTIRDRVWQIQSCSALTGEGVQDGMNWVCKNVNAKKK
Chain of UniProt Q8WV93 (Q8WV93 whole entry, looked up): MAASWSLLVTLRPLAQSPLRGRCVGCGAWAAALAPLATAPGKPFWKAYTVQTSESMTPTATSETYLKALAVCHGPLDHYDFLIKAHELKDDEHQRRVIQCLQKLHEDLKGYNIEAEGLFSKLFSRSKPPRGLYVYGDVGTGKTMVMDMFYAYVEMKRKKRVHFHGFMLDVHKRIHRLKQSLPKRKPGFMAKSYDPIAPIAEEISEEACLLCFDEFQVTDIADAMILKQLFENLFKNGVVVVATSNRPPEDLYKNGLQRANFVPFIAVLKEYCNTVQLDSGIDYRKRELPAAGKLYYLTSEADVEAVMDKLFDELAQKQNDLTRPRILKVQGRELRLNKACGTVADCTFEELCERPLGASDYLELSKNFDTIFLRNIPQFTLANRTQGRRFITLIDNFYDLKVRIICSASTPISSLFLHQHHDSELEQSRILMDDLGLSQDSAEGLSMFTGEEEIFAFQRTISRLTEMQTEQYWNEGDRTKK
Chain of UniProt Q96CW1 (Q96CW1 whole entry, looked up): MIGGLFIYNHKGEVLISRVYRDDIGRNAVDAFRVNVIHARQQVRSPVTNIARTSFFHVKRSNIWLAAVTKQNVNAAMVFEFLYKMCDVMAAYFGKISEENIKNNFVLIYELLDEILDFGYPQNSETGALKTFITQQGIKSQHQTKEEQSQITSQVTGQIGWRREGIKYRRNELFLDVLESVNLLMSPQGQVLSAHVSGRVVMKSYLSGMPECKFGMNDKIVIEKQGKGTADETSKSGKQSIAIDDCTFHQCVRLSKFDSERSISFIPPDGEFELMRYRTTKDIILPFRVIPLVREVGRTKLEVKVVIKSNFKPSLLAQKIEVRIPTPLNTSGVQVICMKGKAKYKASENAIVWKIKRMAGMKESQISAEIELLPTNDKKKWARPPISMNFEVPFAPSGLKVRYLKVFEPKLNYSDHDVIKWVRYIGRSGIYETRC
Chain of UniProt Q8N6H7 (Q8N6H7 whole entry, looked up): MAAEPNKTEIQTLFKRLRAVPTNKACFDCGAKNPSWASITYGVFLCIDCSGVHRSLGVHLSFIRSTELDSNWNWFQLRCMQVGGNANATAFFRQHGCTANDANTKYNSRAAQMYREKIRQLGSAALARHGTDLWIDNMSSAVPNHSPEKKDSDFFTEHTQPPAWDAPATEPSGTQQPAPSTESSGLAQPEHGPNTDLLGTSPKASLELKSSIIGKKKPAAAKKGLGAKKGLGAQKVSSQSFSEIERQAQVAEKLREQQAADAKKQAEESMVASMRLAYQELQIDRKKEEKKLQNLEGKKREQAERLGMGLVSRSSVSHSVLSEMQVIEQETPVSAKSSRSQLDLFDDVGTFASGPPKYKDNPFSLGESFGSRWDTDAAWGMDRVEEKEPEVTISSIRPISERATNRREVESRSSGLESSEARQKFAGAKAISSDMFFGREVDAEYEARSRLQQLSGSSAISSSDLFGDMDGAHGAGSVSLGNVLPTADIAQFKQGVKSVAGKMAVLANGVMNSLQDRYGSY
Chain of UniProt Q16186 (Q16186 whole entry, looked up): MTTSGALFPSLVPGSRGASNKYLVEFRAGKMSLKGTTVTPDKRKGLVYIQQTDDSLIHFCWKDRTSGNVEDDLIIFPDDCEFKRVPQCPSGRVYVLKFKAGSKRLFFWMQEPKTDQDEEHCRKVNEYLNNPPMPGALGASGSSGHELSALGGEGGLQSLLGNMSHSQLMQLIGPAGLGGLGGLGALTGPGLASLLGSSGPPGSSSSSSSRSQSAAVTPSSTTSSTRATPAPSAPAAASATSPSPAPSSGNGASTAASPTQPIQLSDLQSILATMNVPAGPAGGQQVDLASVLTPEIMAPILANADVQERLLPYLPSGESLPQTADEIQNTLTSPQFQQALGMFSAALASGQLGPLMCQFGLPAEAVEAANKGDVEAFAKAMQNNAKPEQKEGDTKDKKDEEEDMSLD
Chain of UniProt Q9ULC5 (Q9ULC5 whole entry, looked up): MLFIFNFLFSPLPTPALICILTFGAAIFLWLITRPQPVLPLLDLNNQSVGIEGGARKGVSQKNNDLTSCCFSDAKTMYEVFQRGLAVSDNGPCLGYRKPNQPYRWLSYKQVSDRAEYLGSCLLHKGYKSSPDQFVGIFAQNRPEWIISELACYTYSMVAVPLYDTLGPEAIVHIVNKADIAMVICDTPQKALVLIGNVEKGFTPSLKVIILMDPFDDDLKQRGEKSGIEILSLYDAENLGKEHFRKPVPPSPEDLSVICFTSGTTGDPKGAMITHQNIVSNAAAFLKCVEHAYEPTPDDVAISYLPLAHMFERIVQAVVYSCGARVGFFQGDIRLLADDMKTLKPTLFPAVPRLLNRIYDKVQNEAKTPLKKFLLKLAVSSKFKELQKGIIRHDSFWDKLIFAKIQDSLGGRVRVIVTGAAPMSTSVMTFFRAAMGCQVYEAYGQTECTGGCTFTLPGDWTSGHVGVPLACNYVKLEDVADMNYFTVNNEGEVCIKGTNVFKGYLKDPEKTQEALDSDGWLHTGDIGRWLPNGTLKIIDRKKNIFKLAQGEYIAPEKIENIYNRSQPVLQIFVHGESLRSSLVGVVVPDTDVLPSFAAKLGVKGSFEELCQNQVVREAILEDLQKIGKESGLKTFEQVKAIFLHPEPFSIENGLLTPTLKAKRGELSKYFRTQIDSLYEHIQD
Chain of UniProt P18085 (P18085 whole entry, looked up): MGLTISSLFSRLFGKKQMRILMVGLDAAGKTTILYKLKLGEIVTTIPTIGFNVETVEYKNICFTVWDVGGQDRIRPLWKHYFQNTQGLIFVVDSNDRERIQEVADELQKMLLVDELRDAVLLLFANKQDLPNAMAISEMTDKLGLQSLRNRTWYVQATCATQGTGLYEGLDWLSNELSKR

Target	log2 fold change (erlotinib)	log2 fold change [1]	log2 fold change [2]	log2 fold change [3]	log2 fold change [4]	log2 fold change [5]	log2 fold change [6]	log2 fold change [7]	log2 fold change [8]	log2 fold change [9]	log2 fold change (IRAK-1-4 Inhibitor I)	log2 fold change (ibrutinib)	log2 fold change [10]	log2 fold change (ralimetinib)	log2 fold change [11]	log2 fold change [12]	log2 fold change [13]	log2 fold change (pinometostat)	log2 fold change [14]	log2 fold change [15]
ARF4 (UniProt P18085)	-0.029	0.033	0.093	-0.007	0.006	-0.016	0.093	0.039	-0.015	-0.021	0.072	0.003	-0.027	-0.019	-0.103	0.117	-0.032	-0.042	-0.071	0.128
AP2M1 (UniProt Q96CW1)	-0.067	0.006	-0.012	0.017	0.005	-0.016	0.036	-0.26 (active)	-0.367 (active)	-0.01	-0.049	0.043	-0.043	0.036	0.022	0.045	0.011	0.026	0.011	0.079
ARFGAP2 (UniProt Q8N6H7)	0.017	0.034	0.019	-0.016	0.06	0	-0.01	-0.007	-0.053	-0.009	-0.016	-0.064	-0.014	-0.001	-0.032	0.062	-0.005	0.046	-0.006	0.005
ACP2 (UniProt P11117)	0.031	0.004	0.061	0.019	0.019	-0.01	0.022	-0.022	-0.003	0.045	0.047	0.033	-0.012	-0.012	-0.03	-0.205	-0.026	0.027	0.02	-0.006
ALG5 (UniProt Q9Y673)	-0.008	0.014	0.071	0.008	0.023	0.003	0.009	0.048	-0.026	-0.007	0.026	-0.043	-0.281 (active)	0.009	-0.009	-0.004	0	-0.002	-0.057	0.07
AKAP8 (UniProt O43823)	-0.056	0.032	0.074	0.039	-0.028	-0.004	-0.039	-0.068	0.015	0.018	0.058	0.002	-0.205	-0.018	-0.097	0.019	0.054	0.003	0.056	-0.113
ACSL3 (UniProt O95573)	-0.005	0.055	0.092	0.351 (active)	0.078	0.031	0.06	0.069	-0.005	0.039	0	-0.001	-0.035	-0.009	-0.086	-0.025	-0.009	-0.004	0.023	0.035
ARL3 (UniProt P36405)	-0.009	0.007	0.033	-0.037	0.046	0.007	0.019	-0.015	-0.026	0.041	0.049	-0.01	-0.033	-0.042	-0.034	0.065	-0.057	-0.029	0.002	0.017
ATL2 (UniProt Q8NHH9)	-0.004	0	0.081	0.004	0.049	0.012	0.049	0.014	0.077	0	0.011	0.006	-0.058	-0.116	-0.087	0.054	-0.001	0.035	-0.016	0.169
ACSL5 isoform 3 (UniProt Q9ULC5)	0.044	0.039	-0.021	0.028	-0.029	-0.011	-0.007	0.047	-0.003	0.061	0.02	0.03	-0.017	-0.03	0.014	-0.354 (active)	-0.001	0.095	0.049	0.088
ATOX1 (UniProt O00244)	-0.033	0.307	0.141	0.068	-0.089	0.074	0.242	0.112	-0.061	0.024	0.018	0.01	0.154	0.23	-0.005	0.109	-0.198	-0.153	-0.004	0.099
AFG1L (UniProt Q8WV93)	0.053	0	0.076	-0.083	0.065	0.041	-0.204	-0.042	0.058	-0.004	0.014	-0.016	-0.135	-0.134	-0.091	-0.385 (active)	0.146	0.023	0.057	-0.056
AHSA1 (UniProt O95433)	0.007	0.011	0.081	-0.015	0.012	0.037	0.013	0.039	-0.006	0.023	0.002	-0.043	-0.007	0	-0.022	-0.038	-0.008	-0.045	0.003	0
ALDH6A1 (UniProt Q02252)	0.067	-0.02	0.061	-0.144	0.074	-0.043	0.038	-0.038	-0.03	0.043	0.004	-0.023	-0.041	0.019	-0.155	-0.068	-0.002	-0.01	-0.004	0.018
BRD8 (UniProt Q9H0E9)	-0.057	-0.036	-0.067	0.068	-0.005	0.037	-0.074	-0.064	0.016	-0.058	0	-0.014	-0.009	-0.022	-0.012	-0.013	0.098	0.001	0.03	-0.019
ADRM1 (UniProt Q16186)	-0.069	-0.038	-0.007	0.006	0.034	0.033	0.028	0.046	-0.017	-0.076	-0.096	-0.111	0.033	0.065	-0.077	-0.005	-0.064	0.015	-0.022	0.04
